HSP90 refold inh – inhibitors of HSP90 luciferase refolding in rabbit reticulocyte lysate. luciferase refolding luminescence, 3 h. inhibition, % at 5.6 µM. 290,000 tested, 0.91% active;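 active = inhibition above the screen-wide mean plus 3 SD, computed separately per campaign, cut at about 16% in these data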;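 note: inhibitors lower the luminescence because luciferase stays unfolded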
Platelet DG rel – platelet dense granule release activity; human platelet-rich plasma, SFLLRN dense granule ATP release, luminescence; inhibition, %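 (compounds screened at 7.5 µM in platelet-rich plasma)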; 300,000 tested, 0.22% active; AID 1663;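 active = mean replicate score, as percent of positive control, at or above 50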
MPTP block – inhibitors of mitochondrial permeability transition pore. isolated mouse mitochondria, Ca2+ swelling absorbance, 30 min. inhibition, % at 10 µM. 360,000 tested, 1.4% active;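 active = inhibition of 50% or more, scaled per plate between neutral and stimulator controls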
HSF1 inhib – HSF1 inhibition | NIH3T3-HGL HSE-luciferase, MG132-induced, luminescence 8 h; stronger effect = lower value | activity change, negative = inhibition, % at 7.5 µM (by protocol) | 300,000 tested, 0.77% active | AID 2098;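 active = more than half of replicate wells show activity change below -50%, luminescence cut by over half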;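 note: luciferase reports HSF-1 transcriptional activity via heat shock element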
dFosB act – activators of mouse delta FosB homodimer; activation, % at 25 µM; purified delta FosB, TAMRA-CDK5 oligo fluorescence polarization; percent of positive-control signal above neutral wells; P13346; 340,000 tested, 0.99% active;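 active = mean activation above about 17%, with every replicate also reaching it, limit read from the data, passing the limit was not always enough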
Target sequence (P13346 whole entry, looked up): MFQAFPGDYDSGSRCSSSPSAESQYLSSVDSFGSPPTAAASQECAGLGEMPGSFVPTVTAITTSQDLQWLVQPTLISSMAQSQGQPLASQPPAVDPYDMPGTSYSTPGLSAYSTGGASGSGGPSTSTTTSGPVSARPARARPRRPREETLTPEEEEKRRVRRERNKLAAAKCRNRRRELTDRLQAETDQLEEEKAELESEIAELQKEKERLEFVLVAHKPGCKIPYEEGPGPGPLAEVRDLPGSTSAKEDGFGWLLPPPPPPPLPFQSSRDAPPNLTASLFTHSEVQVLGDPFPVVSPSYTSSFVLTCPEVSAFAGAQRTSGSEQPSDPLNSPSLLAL
HSF-1 act – increases HSF-1 driven luciferase reporter signal; NIH3T3-HGL HSF-1 luciferase reporter, MG132, 8 h; 100% = twice DMSO control signal; activation, % at 9 µM; 300,000 tested, 1.7% active;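 active = mean replicate activation of at least 50% with a set share of replicates each reaching 50%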
Each line names hits and unclear results; the compound was inactive in the other large screens. In the library only some 4.9% were active in any assay of this set; here they are far more common.

Cc1cccn2c(=O)c3cc(C(=O)NC4CCCCC4)c(=N)n(Cc4ccccc4)c3nc12	dFosB act 43
C/C(=N\NS(=O)(=O)c1ccccc1)c1ccc2c(c1)OCCO2	HSF1 inhib -56
CC(C)(c1ccccc1)c1ccc(OCCCN2CCNCC2)cc1	HSF-1 act 56
Cc1ccc(C)c(S(=O)(=O)N2CCN(CC(=O)Nc3ccc4c(c3)OCCO4)CC2)c1	none
O=C1C=C(c2ccccc2)C(=O)N1Nc1ccccc1	Platelet DG rel 61.2
COc1ccc(N2CCN(C(c3cccs3)C(C)NS(=O)(=O)c3ccccc3)CC2)cc1 (stereo not given)	HSF-1 act 82
CCCCN(C(=O)COC(=O)COc1c(C)cc(C)cc1C)c1c(N)n(CCC)c(=O)[nH]c1=O	HSF1 inhib -68.6 (no result: HSP90 refold inh)
Cc1ccc(C)c(OCC(=O)Nc2c[nH]c(=O)[nH]c2=O)c1	none
COc1ccc(CNC(=O)c2cnc3scc(C)n3c2=O)cc1	HSF1 inhib -70.4
COc1ccccc1NC(=S)N(Cc1ccco1)Cc1cc2cc(C)ccc2[nH]c1=O	dFosB act inconclusive, HSF-1 act 99
COc1cc(SC)ccc1C(=O)Nc1ccc(C)cc1C	none
O=C(CC(Nc1ccc(F)cc1)C(=O)OCC(=O)c1cccs1)c1ccccc1 (stereo not given)	HSF-1 act 89
CCC(C)[C@H](NC(=O)c1cc2cc(Cl)ccc2n1C)C(=O)N1CCC(C(=O)O)CC1 (stereo not given in full)	none
COCCNC(=O)CSc1nnc(-c2ccccc2)c(-c2ccccc2)n1	none
Cn1ccs/c1=N\C(=O)Nc1cccc(C(F)(F)F)c1	none
O=C(Cc1ccc2c(c1)OCCO2)Nc1ccc(Cl)c(S(=O)(=O)N2CCOCC2)c1	none (no result: HSP90 refold inh, Platelet DG rel, HSF1 inhib, HSF-1 act)
O=C(c1cc2ccccc2[nH]1)N(Cc1cccnc1)CC1CCCN(C2CCCCC2)C1 (stereo not given)	none
CCOC(=O)N1CCN(C(=O)c2ccc3oc(CCCc4ccccc4)nc3c2)CC1	HSF-1 act 61
CC(=O)c1ccc(NC(=O)Cc2cccs2)cc1	none
O=[N+]([O-])c1cc(Cl)ccc1-c1nc(-c2ccccc2)no1	HSF-1 act 95
CCCOC(=O)c1ccc(-c2ccc(C=O)o2)cc1	HSP90 refold inh 36, HSF-1 act 66
N=c1c(C(=O)NCC2CCCO2)cc2c(=O)n3ccccc3nc2n1Cc1ccc(Cl)cc1 (stereo not given)	HSF-1 act 57
COCCNc1nc(-c2cc3ccccc3o2)cs1	HSF-1 act 56
CCN1/C(=C/C=C/c2oc3ccc(-c4ccccc4)cc3[n+]2CC)Oc2ccc(-c3ccccc3)cc21	HSF-1 act 103
Cc1cccc(Nc2nnc(SCC(=O)Nc3cccc(S(=O)(=O)N4CCCCC4)c3)s2)c1	HSF-1 act 58
CCCCCn1c(SCc2cccc(C)c2)nc2c1c(=O)[nH]c(=O)n2C	HSF-1 act 60 (no result: HSP90 refold inh)
O=C(O)c1cccc(Nc2nc3ccccc3nc2NS(=O)(=O)c2cccs2)c1	none
O=C(CN1CCc2ccccc21)NC(=O)NCc1ccccc1	none
CSCCC(NS(=O)(=O)c1ccc(C)c(C(=O)O)c1)C(=O)O (stereo not given)	none
O=C(CSC1=NNC(c2ccccn2)S1)Nc1ccccc1 (stereo not given)	HSF1 inhib -62.1
Cc1ccccc1NC(=O)Cn1nnc(C(=O)NCc2ccco2)c1N	none
Cc1cccc(NC(=O)CN(CCc2ccccc2)S(C)(=O)=O)c1	none
Clc1ccc(-c2ncc3ccccn23)cc1	HSF-1 act 63
CCCC[C@@H]1CNC(=O)C(=O)N1CCc1cccc2ccccc12	HSF1 inhib -69 (no result: HSP90 refold inh, MPTP block, dFosB act)
CCN(CC)S(=O)(=O)c1ccc(C)c(NC(=O)CNc2cccc(S(=O)(=O)N3CCOCC3)c2)c1	none (no result: HSP90 refold inh)
O=C(Cn1ncc(Cl)c(Cl)c1=O)N1CCN(S(=O)(=O)c2ccc3ccccc3c2)CC1	HSF-1 act 76.5
O=C(COC(=O)c1cccnc1)Nc1ccc2c(c1)OCO2	none
O=C(NNC(=O)C1CCN(S(=O)(=O)c2ccc(Cl)cc2)CC1)c1ccc(S(=O)(=O)N2CCCCC2)cc1	none
CCOC(=O)c1ccc(-c2ccc(/C=N/NC(=O)Cc3nnc(N)s3)o2)cc1	HSF-1 act 71
COc1ccc(-c2[nH]ncc2CN2CCC(c3ccncc3)CC2)cc1F	none
CSc1ccccc1NC(=O)CSc1n[nH]c(C)c1[N+](=O)[O-]	none
FC(F)(F)c1ccc(CN2C[C@@H]3C(c4ccc(Cl)nc4)C4(c5ccccc5)CC3(C4)[C@H]2c2ccccc2)cc1 (stereo not given in full)	none (no result: HSP90 refold inh)
COc1cccc(-n2nnc3c(=O)n(Cc4ccccc4Cl)cnc32)c1	HSF1 inhib -58
COc1cc(Nc2ccc(S(N)(=O)=O)cc2)c([N+](=O)[O-])nc1[N+](=O)[O-]	none
Cc1ccc(NC(=O)COc2ccccc2C=O)cc1Cl	HSF-1 act 79.7
COc1ccc(-c2[nH]ncc2CN2CCN(C3CCCCC3)C(=O)C2)cc1F	HSF-1 act 56
COc1ccc(CN(C)c2ncnc3sccc23)c(OC)c1OC	none
Cn1c(-c2ccccc2)cc(=O)n1-c1ccccc1	none (no result: HSP90 refold inh, Platelet DG rel, HSF1 inhib, HSF-1 act)
CC1CCN(S(=O)(=O)c2ccc3c(c2)C(=NO)c2cc(S(=O)(=O)N4CCC(C)CC4)ccc2-3)CC1	none (no result: Platelet DG rel, HSF1 inhib, HSF-1 act)
COc1ccc(NC(=S)NCc2ccc(S(N)(=O)=O)cc2)cc1OC	none
CS(=O)(=O)c1nc(-c2ccccc2)cc(-c2ccccc2)c1C#N	HSF-1 act 167
Cc1cccc(C(=O)N[C@H](C(=O)OCC(=O)NC(=O)c2cccn2C)C(C)C)c1	none
O=C(O)CN1C(=O)/C(=C\c2cc(Br)ccc2OCc2ccc(F)cc2)SC1=S	HSF-1 act 70
Cc1ccc(-n2ncc(Br)c(Br)c2=O)cc1	HSF1 inhib -85
Cc1ccc(NS(=O)(=O)c2ccc(NC(=O)c3ccc(-c4ccccc4)cc3)cc2)c(C)c1	dFosB act 54
O=S(=O)(c1cc(Cl)ccc1Cl)N1CCC2(CC1)OCCO2	HSF1 inhib -72
CC1(Cc2cc(Cl)ccc2C(F)(F)F)C(=O)Nc2c(Cl)cccc21 (stereo not given)	none (no result: HSP90 refold inh, Platelet DG rel, HSF1 inhib, dFosB act, HSF-1 act)
NS(=O)(=O)c1ccc(Nc2nc(-c3ccc(F)cc3)cs2)cc1	none
COc1cc(C(=O)Nc2ccc(Nc3ccccc3)cc2)cc(OC)c1OC	HSF-1 act 58
COc1ccc(/C=N/NC(=O)c2[nH]c3ccc(Br)cc3c2-c2ccccc2)c(C(=O)O)c1OC	none
Cc1ccc(OCC(=O)Nc2ccc(N3CCCC3)cc2)cc1C	none
COc1cccc(-c2cc(C(=O)Nc3nc4ccccc4s3)c3ccccc3n2)c1	none
CC1=NN(C(=O)c2ccccc2)C(O)(c2ccc(Br)cc2)C1 (stereo not given)	HSF-1 act 83
CCOc1ccc(C)cc1S(=O)(=O)NC1CCCCC1	HSF-1 act 61.1
Cc1cccc(NC(=O)CSc2nnc(NC(=O)CN3CCCCC3)s2)c1	none (no result: MPTP block, dFosB act)
Cc1ccc2oc(C(=O)N3CCC(C(N)=O)(N4CCCCC4)CC3)c(C)c2c1	HSF1 inhib -76.5
